Seven compounds from PubChem BioAssay (NCI) can be followed below.

Experiment [1] is described as follows: NCI Yeast Anticancer Drug Screen. Data for the rad50 strain (AID 155).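 Further: 0% = growth of vehicle-only cultures of the same strain.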 Particulars: S. cerevisiae rad50 strain growth inhibition, stronger effect = higher value. An outline of the steps: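 Genetically altered yeast (DNA repair pathway); compound treatment; growth inhibition vs vehicle ctrl.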
Experiment [2] in a line: NCI Yeast Anticancer Drug Screen. Data for the mec2-1 strain (AID 157). Conditions: S. cerevisiae mec2-1 strain, stronger effect = higher value. The gist of the method:
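mec2-1 yeast strain, carrying an alteration in DNA damage repair or cell cycle control, was exposed to compounds; growth inhibition was measured relative to vehicle-treated controls.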

A short description of experiment [3]: NCI Yeast Anticancer Drug Screen. Data for the sgs1 mgt1 strain (AID 161).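 Further: 0% = growth of cultures given vehicle only.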 Particulars: S. cerevisiae sgs1 mgt1 strain, stronger effect = higher value. An outline of the steps: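 Percent growth inhibition was derived by comparing compound-exposed mutant yeast with vehicle-exposed cultures. The strain carries alterations in DNA damage repair.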
A short description of experiment [4]: NCI Yeast Anticancer Drug Screen. Data for the cln2 rad14 strain (AID 165).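 Further: 0% = growth equal to vehicle treated cultures.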 Conditions: S. cerevisiae cln2 rad14 strain, stronger effect = higher value. The gist of the method:
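Yeast carrying cln2 and rad14 alterations (cell cycle control and DNA damage repair) were exposed to compounds. Growth inhibition was measured against vehicle-treated controls.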

Experiment [5] is described as follows: NCI Yeast Anticancer Drug Screen. Data for the bub3 strain (AID 167). Particulars: S. cerevisiae bub3 mutant strain, stronger effect = higher value. An outline of the steps:
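Yeast carrying a defined mutation is treated with each compound, and growth is compared with that of vehicle-exposed cells to give inhibition.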

Experiment [6] in a line: NCI Yeast Anticancer Drug Screen. Data for the mlh1 rad18 strain (AID 175). Particulars: S. cerevisiae mlh1 rad18 strain growth inhibition, stronger effect = higher value. The gist of the method:
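Growth inhibition of the yeast strain was measured after compound exposure and expressed relative to vehicle-treated controls. The strain carries defined defects in DNA damage repair.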

Setting [7] is: at 5.0 µM (retest, dose inferred, filed as 0.5).
Setting [8] is: at 50.0 µM (retest, dose inferred, filed as 5.0).

SMILES strings stand for the structures. “And” between values parts separate entries of the source, which are not always exact repeats. Identical values can stand only once. Compounds without any hit were thinned out: in the full panel of roughly 79,000, 15% have a hit. Some structures have more than one record in an assay (separate samples or runs), and their calls can disagree. The source made the active and inactive calls. No stated cut-off is given here; in the data, active means growth inhibition above about 70%; inactive means the rest.

Regarding `CCOC(=O)C(CN)(c1ccccc1)c1ccccc1`, the growth inhibition in experiment [1] (setting [7]) is -7% (inactive); in experiment [1] (setting [8]), 1% (inactive); in experiment [1] (at 50.0 µM), 11.8% (inactive); in experiment [2] (setting [7]), -4% (inactive); in experiment [2] (setting [8]) it was 8% (inactive); in experiment [2] (at 50.0 µM) it was -5.4% (inactive). Besides, the growth inhibition in experiment [3] (setting [7]) is -4% (inactive); in experiment [3] (setting [8]), -13% (inactive); in experiment [3] (at 50.0 µM), 5.35% (inactive); in experiment [4] (setting [7]), 2% (inactive); in experiment [4] (setting [8]), -12% (inactive); in experiment [4] (at 50.0 µM), 43.8% (inactive). Besides, the growth inhibition in experiment [5] (setting [7]) was -4% (inactive); in experiment [5] (setting [8]), 0% (inactive); in experiment [5] (at 50.0 µM), -1.15% (inactive); in experiment [6] (setting [7]), -7% (inactive); in experiment [6] (setting [8]), -10% (inactive); in experiment [6] (at 50.0 µM) it was 17.1% (inactive).

As to `Nc1cc2c(cc1Cl)[nH]c(=O)c1cc(Cl)ccc12`, the growth inhibition was 46% (inactive) in experiment [1] (setting [7]); 65% (inactive) in experiment [1] (setting [8]); 86.2% (active) in experiment [1] (at 50.0 µM); 27% (inactive) in experiment [2] (setting [7]); 14% (inactive) in experiment [2] (setting [8]); 3.6% (inactive) in experiment [2] (at 50.0 µM). Also, the growth inhibition was 26% (inactive) in experiment [3] (setting [7]); 17% (inactive) in experiment [3] (setting [8]); 18.3% (inactive) in experiment [3] (at 50.0 µM); 10% (inactive) in experiment [4] (setting [7]); 6% (inactive) in experiment [4] (setting [8]); -0.9% (inactive) in experiment [4] (at 50.0 µM). Further, the growth inhibition in experiment [5] (setting [7]) is 39% (inactive); in experiment [5] (setting [8]) it was 10% (inactive); in experiment [5] (at 50.0 µM), -11.3% (inactive); in experiment [6] (setting [7]), 38% (inactive); in experiment [6] (setting [8]), 40% (inactive); in experiment [6] (at 50.0 µM), 22.6% (inactive).

As for `Cc1cc2c(c(Br)c1O)Oc1c(cc(C)c(O)c1Br)C21OC(=O)c2ccccc21`, the growth inhibition in experiment [1] (setting [7]) is 52% (inactive); in experiment [1] (setting [8]) it was 98% (active); in experiment [1] (at 50.0 µM), 90.7% (active); in experiment [2] (setting [7]) it was 42% (inactive); in experiment [2] (setting [8]), 99% (active); in experiment [2] (at 50.0 µM), 93% (active). Also, the growth inhibition in experiment [3] (setting [7]) was 55% (inactive); in experiment [3] (setting [8]), 99% (active); in experiment [3] (at 50.0 µM) it was 92.6% (active); in experiment [4] (setting [7]), 36% (inactive); in experiment [4] (setting [8]) it was 98% (active); in experiment [4] (at 50.0 µM), 92.5% (active). In addition, the growth inhibition in experiment [5] (setting [7]) is 52% (inactive); in experiment [5] (setting [8]) it was 99% (active); in experiment [5] (at 50.0 µM) it was 91% (active); in experiment [6] (setting [7]), 77% (active); in experiment [6] (setting [8]) it was 98% (active); in experiment [6] (at 50.0 µM), 90% (active).

Turning to `CCCC(O)c1ccc(C)cc1` (stereo unspecified), the growth inhibition in experiment [1] (setting [7]) was 11% (inactive) and 1% (inactive); in experiment [1] (setting [8]), 20% (inactive) and 2% (inactive); in experiment [1] (at 50.0 µM) it was 12.8% (inactive) and -26.4% (inactive); in experiment [2] (setting [7]), 4% (inactive) and 3% (inactive); in experiment [2] (setting [8]) it was 21% (inactive) and -2% (inactive); in experiment [2] (at 50.0 µM) it was 33.5% (inactive) and -6.65% (inactive). Moreover, the growth inhibition in experiment [3] (setting [7]) was 5% (inactive) and 0% (inactive); in experiment [3] (setting [8]), 33% (inactive) and -1% (inactive); in experiment [3] (at 50.0 µM), 0.4% (inactive) and 15.7% (inactive); in experiment [4] (setting [7]), 5% (inactive) and -1% (inactive); in experiment [4] (setting [8]), 10% (inactive) and 0% (inactive); in experiment [4] (at 50.0 µM) it was -43.6% (inactive) and 18.9% (inactive). The growth inhibition is -2% (inactive) and -3% (inactive) in experiment [5] (setting [7]); 98% (active) and -10% (inactive) in experiment [5] (setting [8]); -6.05% (inactive) and 14.9% (inactive) in experiment [5] (at 50.0 µM); 7% (inactive) and 5% (inactive) in experiment [6] (setting [7]); 21% (inactive) and 7% (inactive) in experiment [6] (setting [8]); 6.2% (inactive) and -10.3% (inactive) in experiment [6] (at 50.0 µM).

Regarding `Nc1ncnc(N)c1N=O`, the growth inhibition in experiment [1] (setting [7]) is -19% (inactive); in experiment [1] (setting [8]), 1% (inactive); in experiment [1] (at 50.0 µM), 39% (inactive) and 21.6% (inactive); in experiment [2] (setting [7]), -13% (inactive); in experiment [2] (setting [8]) it was -3% (inactive); in experiment [2] (at 50.0 µM), 32.5% (inactive) and 4.05% (inactive). The growth inhibition in experiment [3] (setting [7]) was 5% (inactive); in experiment [3] (setting [8]) it was 3% (inactive); in experiment [3] (at 50.0 µM), 67.5% (inactive) and 35.1% (inactive); in experiment [4] (setting [7]), 11% (inactive); in experiment [4] (setting [8]) it was 28% (inactive); in experiment [4] (at 50.0 µM), 39.3% (inactive) and 31.2% (inactive). Further, the growth inhibition is -2% (inactive) in experiment [5] (setting [7]); 54% (inactive) in experiment [5] (setting [8]); 62.6% (inactive) and 53.2% (inactive) in experiment [5] (at 50.0 µM); -3% (inactive) in experiment [6] (setting [7]); 15% (inactive) in experiment [6] (setting [8]); 34.5% (inactive) and 26.6% (inactive) in experiment [6] (at 50.0 µM).

Turning to `CCCCCCCCCCSC(=N)N`, the growth inhibition in experiment [1] (setting [7]) is -141% (inactive) and 19% (inactive); in experiment [1] (setting [8]) it was 82% (active) and 91% (active); in experiment [1] (at 50.0 µM), 52.9% (inactive) and 95.7% (active); in experiment [2] (setting [7]) it was -48% (inactive) and -3% (inactive); in experiment [2] (setting [8]) it was 71% (active) and 86% (active); in experiment [2] (at 50.0 µM), 49.8% (inactive) and 89.2% (active). The growth inhibition in experiment [3] (setting [7]) was -54% (inactive) and 22% (inactive); in experiment [3] (setting [8]), 90% (active) and 95% (active); in experiment [3] (at 50.0 µM) it was 52.5% (inactive) and 96.5% (active); in experiment [4] (setting [7]), -50% (inactive) and 8% (inactive); in experiment [4] (setting [8]) it was 49% (inactive) and 62% (inactive); in experiment [4] (at 50.0 µM) it was 57.5% (inactive) and 57.2% (inactive). Also, the growth inhibition in experiment [5] (setting [7]) was -47% (inactive) and 22% (inactive); in experiment [5] (setting [8]) it was 84% (active) and 92% (active); in experiment [5] (at 50.0 µM), 52.5% (inactive) and 94.3% (active); in experiment [6] (setting [7]) it was -134% (inactive) and 1% (inactive); in experiment [6] (setting [8]) it was 79% (active) and 90% (active); in experiment [6] (at 50.0 µM), 52% (inactive) and 92.1% (active).

As to `COc1cc2c(cc1OC)C(Cc1c3ccccc3cc3ccccc13)N(C)CC2` (stereo unspecified), the growth inhibition in experiment [1] (setting [7]) is 4% (inactive); in experiment [1] (setting [8]), 41% (inactive); in experiment [1] (at 50.0 µM), 16.2% (inactive); in experiment [2] (setting [7]), -18% (inactive); in experiment [2] (setting [8]), 43% (inactive); in experiment [2] (at 50.0 µM), 14.8% (inactive). The growth inhibition was 1% (inactive) in experiment [3] (setting [7]); 50% (inactive) in experiment [3] (setting [8]); 93.1% (active) in experiment [3] (at 50.0 µM); 0% (inactive) in experiment [4] (setting [7]); 3% (inactive) in experiment [4] (setting [8]); 62.5% (inactive) in experiment [4] (at 50.0 µM). In addition, the growth inhibition in experiment [5] (setting [7]) is 0% (inactive); in experiment [5] (setting [8]), 15% (inactive); in experiment [5] (at 50.0 µM), 58.3% (inactive); in experiment [6] (setting [7]) it was 3% (inactive); in experiment [6] (setting [8]), 56% (inactive); in experiment [6] (at 50.0 µM), 99.4% (active).
